About 79,000 compounds went through this panel and 15% of them were active in at least one assay; those are over-represented in the sample as a whole. Calls of active or inactive are those of the source. No stated cut-off is given here; in the data, active means growth inhibition above about 70%; inactive means the rest.
Assays:
[1] = NCI Yeast Anticancer Drug Screen. Data for the rad50 strain (AID 155);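 further: 0% = growth of vehicle-only cultures of the same strain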; conditions: S. cerevisiae rad50 strain growth inhibition; at 50.0 µM; hits give high values
How it was run: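 Genetically altered yeast (DNA repair pathway); compound treatment; growth inhibition vs vehicle ctrl.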

[2] = NCI Yeast Anticancer Drug Screen. Data for the mec2-1 strain (AID 157); conditions: S. cerevisiae mec2-1 strain, at 50.0 µM, hits give high values
How it was run: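 Test agents were screened against the mec2-1 yeast strain, with defined DNA repair or cell cycle alteration. Growth was scored as inhibition against vehicle-only controls.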

[3] = NCI Yeast Anticancer Drug Screen. Data for the sgs1 mgt1 strain (AID 161);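 further: 0% = growth of cultures given vehicle only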; conditions: S. cerevisiae sgs1 mgt1 strain, at 50.0 µM, hits give high values
How it was run: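 Test agents were incubated with a DNA-repair-mutant yeast strain. Growth was then read and compared against vehicle-treated controls.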

[4] = NCI Yeast Anticancer Drug Screen. Data for the cln2 rad14 strain (AID 165);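 further: 0% = growth equal to vehicle treated cultures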; conditions: S. cerevisiae cln2 rad14 strain, at 50.0 µM, hits give high values
How it was run: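 Growth of compound-exposed yeast (cln2 rad14 genotype) measured and expressed as inhibition relative to vehicle.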

[5] = NCI Yeast Anticancer Drug Screen. Data for the mlh1 rad18 strain (AID 175); conditions: S. cerevisiae mlh1 rad18 strain growth inhibition; at 50.0 µM; hits give high values
How it was run: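 In this whole-cell yeast screen, a strain with altered DNA damage repair is challenged with compound, and its growth is measured against matched vehicle-treated controls.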

[6] = NCI Yeast Anticancer Drug Screen. Data for the bub3 strain (AID 167); conditions: S. cerevisiae bub3 mutant strain, at 50.0 µM, hits give high values
How it was run: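 Yeast carrying a defined mutation is treated with each compound, and growth is compared with that of vehicle-exposed cells to give inhibition.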

Measured: growth inhibition

OC1OCC(COc2ccc(Cl)cc2)OC1O (stereo unspecified)
inactive: [1] -17.6% | [2] -9.05% | [3] -12.2% | [4] 1.25% | [5] 18.9%

CCC(O)(c1ccc(OC)cc1)C(O)(CC)c1ccc(OC)cc1 (stereo unspecified)
inactive: [1] 9.2% | [2] 2.05% | [3] 16.4% | [4] 7.8% | [5] 4.9%

CC1=NN(C(=O)CC(=O)Nc2ccccc2C)C(=O)C1N=Nc1ccc(S(=O)(=O)c2ccc(N=NC3C(=O)N(C(=O)CC(=O)Nc4ccccc4C)N=C3C)cc2)cc1 (stereo unspecified)
inactive: [1] 41.6% | [2] 14.5% | [3] -2.25% | [4] 2.45% | [5] 1.35%

COc1ccc(NC(=O)CCC(=O)CC(=O)c2ccc(C)cc2)cc1
inactive: [1] -18.6% | [2] 31.1% | [3] 39.6% | [4] -23.4% | [6] 17.9% | [5] 36.2%

CCCCC(=O)N[C@H]1C[C@H]2CC[C@@]1(C)C2(C)C
inactive: [1] -23.2% | [2] 7.5% | [3] -16.6% | [4] -4.05% | [5] -11.8%

COc1nc2n[nH]nc2c(=O)n1C
inactive: [1] -5.75% | [2] -10.8% | [3] -13.1% | [4] 13.7% | [6] -5.1% | [5] -21.6%

CCNC(=S)Nc1ccc(Cl)cc1
inactive: [1] 27.2% | [2] 40.4% | [3] 39% | [4] -6.1% | [5] 35.8%

CSc1cc(/C=C/c2ccccc2)ccc1[N+](=O)[O-]
inactive: [1] 1.65% | [2] 0.95% | [3] 4.95% | [4] 15% | [5] 4.45%

CCc1cccc(C)c1NC(=O)C(=O)Cc1nc2ccccc2s1
inactive: [1] 0.75% | [2] -7.6% | [3] -9.8% | [4] -2.15% | [5] -6.15%

CCOC(=O)C1C(c2ccc(N(C)C)cc2)c2cc3c(cc2OC1(C)N1CCCC1)OCO3 (stereo unspecified)
inactive: [1] -13.6% | [2] 9.1% | [3] -2.1% | [4] 14.3% | [5] 2.85%

O=C(NCP(=O)(c1ccccc1)c1ccccc1)OCc1ccccc1
inactive: [1] -50.2% | [2] -3.7% | [3] -25.9% | [4] 10.4% | [5] 6.6%

OC(CBr)c1cc(-c2ccccc2)nc2c(Cl)cc(Cl)cc12 (stereo unspecified)
inactive: [1] 31.9% | [2] -8.45% | [3] 33.6% | [4] -16.7% | [5] 50.8%

COCN1COCN(C)C1=O
inactive: [1] 8.5% | [2] 7.3% | [3] -1.55% | [4] 11.6% | [5] 9.1%

COc1cc(CN2CCN(CCO)CC2)c(O)c(CN2CCN(CCO)CC2)c1
inactive: [1] -2% | [2] 1.55% | [3] -23.4% | [4] -6.9% | [5] 6.9%

C[C@@H](CC(=O)O)OC1OC(COC(=O)C(C)(C)C)C(OC(=O)C(C)(C)C)C(OC(=O)C(C)(C)C)C1OC(=O)C(C)(C)C (stereo partly specified)
active: [5] 85.8%
inactive: [1] 4.25% | [2] -45.1% | [3] -17.7% | [4] 7%

Cc1cnc(Cl)[nH]1 (tested in a mixture with another compound)
inactive: [1] 2.7% | [2] 1.55% | [3] 2.15% | [4] -47.5% | [5] -5.5%

CCOC1=CC(=O)CCC1
inactive: [1] -0.2% | [2] -23% | [3] 24.9% | [4] -36.5% | [5] 3%

Clc1ccc(C=Nc2ccccc2)c(Cl)c1
inactive: [1] 23.9% | [2] 10.8% | [3] 20.9% | [4] 11.5% | [5] 26.6%

N#COc1ccc(-c2ccccc2)cc1
inactive: [1] -38.5% | [2] -8.35% | [3] -12.2% | [4] -15.2% | [5] 0.8%

CCCCN=C(N)N=C(N)N
inactive: [1] 6.7% | [2] 2.75% | [3] 0.75% | [4] -7.45% | [5] 4.05%

O=C1CCC(=O)N1c1ccc([I+]c2ccc(N3C(=O)CCC3=O)cc2)cc1
inactive: [1] 32.5% | [2] 6.65% | [3] 12.7% | [4] 15.1% | [5] 14.4%

COc1ccc(Nc2nc(C#N)c(N)s2)cc1
inactive: [1] 3.75% | [2] -12.6% | [3] -0.15% | [4] -0.2% | [5] -9.5%

CC(=O)C(C)c1nc(=S)[nH]c(=S)[nH]1 (stereo unspecified)
inactive: [1] 11.4% | [2] 12.2% | [3] 22.4% | [4] 9.1% | [5] 4.85%

CN(N)C(=O)Nc1ccc([N+](=O)[O-])cc1
inactive: [1] 16.4% | [2] 5.65% | [3] -2.7% | [4] 7.45% | [5] -1.75%

COc1ccc2c(c1)[n+]([O-])c(/C(C)=N/NC(=O)c1ccccc1O)c(C)[n+]2[O-]
inactive: [1] 16.2% | [2] -3.9% | [3] 9.45% | [4] -106% | [5] 0.7%

COc1ccc(C2OC3=C(Nc4ccc([N+](=O)[O-])cc4N3)C2=O)cc1OC (stereo unspecified)
inactive: [1] -9.75% | [2] -24.2% | [3] -16.1% | [4] -3.7% | [5] -0.7%

COc1cccc2c1N=c1c(Cl)c3c(c(Cl)c1O2)=Nc1c(OC)cccc1O3
inactive: [1] -17.9% | [2] -1.45% | [3] -0.25% | [4] -13.9% | [5] -20.4%

Cn1c(=O)c2c(nc(OCC[N+](C)(C)C)n2C)n(C)c1=O
inactive: [1] 5% | [2] 11.8% | [3] -0.25% | [4] 33.4% | [6] 1.85% | [5] 2.45%

Cc1ccc(N=Nc2c(O)ccc3n[nH]nc23)cc1
inactive: [1] 2.75% | [2] 0.2% | [3] 31.9% | [4] -46% | [6] 18.9% | [5] 6.95%

COC(=O)C(C)NC(=O)C(C)NC(=O)c1cc(OC)c(OC)c(OC)c1 (stereo unspecified)
inactive: [1] 28.2% | [2] 17.8% | [3] 17.4% | [4] 17.1% | [5] 15.8%

O=C(O)c1cccc2c1-c1ccc(NC(=O)C(Cl)Cl)cc1C2=O
inactive: [1] 31% | [2] -1.65% | [3] -6.85% | [4] -5.7% | [6] 16.1% | [5] 12.1%

OC1CCC2OC12 (stereo unspecified)
inactive: [1] 7.3% | [2] 0.55% | [3] 18.2% | [4] 0.4% | [5] 2%

CN1c2cccc3cccc(c23)NC12CCCCC2
inactive: [1] 0.6% | [2] -20.5% | [3] -10.8% | [4] -62.2% | [5] -10.8%

Nc1ccc(Cl)c(Cl)c1Cl
inactive: [1] 40.5% | [2] -6.2% | [3] 52% | [4] 31% | [5] 35.7%

NC1C(O)C(N)C(O)C(O)C1O (stereo unspecified)
inactive: [1] 3.3% | [2] 20.4% | [3] 5.6% | [4] 1.6% | [6] -13.4% | [5] 3.25%

Nc1ccc2cc(S(=O)(=O)O)ccc2c1
inactive: [1] 3.95% | [2] 14.9% | [3] -21.1% | [4] -3.95% | [5] -6.05%

S=c1nc(-c2cccnc2)[nH][nH]1
inactive: [1] 1.6% | [2] 0.5% | [3] 0.7% | [4] 0.8% | [5] 3.85%

CC(=O)CCn1c(=S)sc2ccccc21
inactive: [1] -6.3% | [2] 30.2% | [4] 12.2% | [6] 29.7% | [5] -28.6%

Source: PubChem BioAssay (NCI)
